Reference: PubChem BioAssay AID1159580 (chemical genetic matrix, 2015)
Screen size: about 5,500 compounds; about 2,000 (36%) were called active. Inconclusive results (about 18%) are left out. No stated cut-off is given here; in the data, active means normalized growth mostly below about 0.91 (no sharp cut-off); inconclusive means no clear call, values can overlap the other calls; inactive means mostly above about 0.92. Some of the results follow.

Test: chemical genetic growth profiling, strain panel (AID 1159580);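 further: tested at 20 µM; growth read once vehicle control cultures reached saturation at 30 °C; 1 = growth at the plate median or of vehicle wells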
Conditions: S. cerevisiae deletion strains, growth OD

Measured: normalized growth

O=C1CCc2ccc(OCCCCN3CCN(c4cccc(Cl)c4Cl)CC3)cc2N1
inactive: locus YHR030C, strain SLT2, stronger effect = lower value 1.03 | locus YHR079C, strain IRE1, stronger effect = lower value 0.961 | locus YJL095W, strain BCK1, stronger effect = lower value 0.955 | locus YJR066W, strain TOR1, stronger effect = lower value 0.927 | locus YLR113W, strain HOG1, stronger effect = lower value 0.959 | locus YNL183C, strain NPR1, stronger effect = lower value 0.894 | locus YOR231W, strain MKK1, stronger effect = lower value 0.97 | locus YPL256C, strain CLN2, stronger effect = lower value 0.975
